A selection: hits, their analogues and other compounds. The true share with any hit is near 21%.
Cycloheximide cs – Cycloheximide Counterscreen for Small Molecule Inhibitors of Shiga Toxin | max response, % | cell reporter, cycloheximide protein synthesis inhibition counterscreen | actives 12% (n = 300,000) | AID 2314, 2010; in the data active = max response mostly above about 13%, no sharp cut-off; inactive = mostly below about 14%; also: read at 38.3 µM for the half of the compounds with a filed dose; 0% is about no effect
Pf growth 96h – Primary qHTS for delayed death inhibitors of the malarial parasite plastid, 96 hour incubation; P. falciparum luciferase reporter growth, 96 h; Potency, µM (top dose mostly 28.7 µM), without a hit: top-dose activity change, negative = inhibition, most hits filed as inhibitors; actives 6.9% (n = 320,000); AID 504834, 2011; active = well fitted inhibition curve with a large enough effect; inconclusive = small, poorly fitted or top-dose-only effect, or another doubt; inactive = no such curve, though single readings can be large or run the other way; also: potency is read from the fitted curve at half-maximal effect; % is scaled to controls: 0 for no effect and ±100 for the full control effect
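Plates of compound plus infected erythrocytes (2% hematocrit, 0.05% parasitemia final) incubate 96 hours, 37 C, 5% CO2. Detection reagent added; reduced luminescence from the parasites' luciferase reporter flags inhibition.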
SARS PLpro yeast – qHTS of Yeast-based Assay for SARS-CoV PLP. Potency, µM (doses to about 32.9 µM), for the others: top-dose activity, positive = growth rescue, actives largely listed as activators. AID 485353, 2010. S. cerevisiae expressing SARS-CoV PLpro, growth rescue. actives 0.19% (n = 330,000); also: potency is read from the fitted curve at half-maximal effect; 0% is about no effect; nearly all actives have a fitted effect of over 55% in size
Pf growth 48h – Primary qHTS for delayed death inhibitors of the malarial parasite plastid, 48 hour incubation; P. falciparum luciferase growth in erythrocytes, 48 h; Potency, µM (highest dose often 28.7 µM), for inactives: top-dose activity change, negative = inhibition, actives largely listed as inhibitors; actives 5.9% (n = 310,000); AID 504832, 2011; active = well fitted inhibition curve with a large enough effect; inconclusive = small, poorly fitted or top-dose-only effect, or another doubt; inactive = no such curve, though single readings can be large or run the other way; also: potency is read from the fitted curve at half-maximal effect; % is scaled to controls: 0 for no effect and ±100 for the full control effect
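Erythrocytes infected with P. falciparum carrying an integrated firefly luciferase reporter (2% hematocrit, 0.1% parasitemia final) were exposed to compounds in RPMI 1640 with 0.5% Albumax at 37 C, 5% CO2. Growth inhibition was scored as reduced luminescence.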
Shiga toxin inh – A qHTS for Small Molecule Inhibitors of Shiga Toxin; actives 9.2% (n = 290,000); inhibition, % at 38.7 µM; Vero cells, Shiga toxin protein synthesis inhibition reporter; in the data active = inhibition mostly above about 28%, no sharp cut-off; inactive = mostly below about 43%; also: 0% is about no effect
NS1 function inh – qHTS Assay for Inhibitors of Influenza NS1 Protein Function | Potency, µM (doses to about 46.1 µM), for inactives: at the highest dose activity, positive = more growth | actives 0.4% (n = 270,000) | AID 2326, 2010; also: potency is read from the fitted curve at half-maximal effect; actives are rising curves; nearly all actives have a fitted effect of over 50% in size
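In this qHTS, NS1 from influenza A is expressed in budding yeast, where it slows growth. Cells are switched from glucose to 2% galactose medium (pH 6.0, -URA), treated with compound, and growth recovery is read at OD600.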
An asterisk follows results filed as active; ? = inconclusive; nt = no result shown. Unless noted, calls follow the shape of the full dose curve.

SMILES	Cycloheximide cs	Pf growth 96h	SARS PLpro yeast	Pf growth 48h	Shiga toxin inh	NS1 function inh
COc1ccccc1CNC(=O)C1CC(c2ccccc2F)=NO1 (centres undefined)	18*	94%	-3%	63%	44*	-34%
COc1ccc2c(c1)CC/C2=N\OC(=O)c1cccc(C)c1	52*	11%	-40%	?	139*	-35%
CSc1nc2nc3c(cc2c(=O)[nH]1)C(O)Oc1ccc(C)cc1-3 (centres undefined)	-3	?	-2%	1.3µM*	-10	nt
CCc1ccccc1NC(=O)c1ccc(-n2c(C)ccc2C)cc1	-2	15µM*	-3%	?	-7	9%
COc1ccccc1NC(=O)CSCC(N)=O	-3	nt	0%	9%	-4	?
CCOc1ccccc1-c1cc(-c2n[nH]c(=S)n2CC)c2ccccc2n1	-2	1.7µM*	24%	1.9µM*	26	8%
CC1(C)N(O)CC(c2cccs2)=[N+]1[O-]	8	nt	1%	3%	11	8%
C=CCN(c1ccccc1)S(=O)(=O)c1ccc(Cl)c(C(=O)OCC(=O)N(C)C2CCS(=O)(=O)C2)c1 (centres undefined)	0	?	-2%	-7%	28	nt
COc1ccc(CNc2ncc(-c3ccc(F)cc3)n2C)c2ccccc12	-2	10µM*	1%	?	-3	-10%
CS(=O)(=O)c1ccc2nc(NC(=O)C3COc4ccccc4O3)sc2c1 (centres undefined)	25*	nt	-6%	24%	38	-4%
CCn1cc(CN(C)C(=O)/C=C/c2ccc([N+](=O)[O-])cc2)c(C)n1	0	?	-8%	7%	16	-6%
C=CCN(CC=C)C(=O)COC(=O)c1ccc(Sc2ncn[nH]2)c([N+](=O)[O-])c1	-2	?	4%	4%	28	-1%
COc1ccc(Nc2nnc(SCC(=O)N3CCCC3)s2)cc1	1	?	-1%	nt	-3	-5%
O=C1CC(c2ccccc2)CC(O)=C1C=NC1CCCC1 (centres undefined)	-1	-6%	0%	?	-4	-4%
Cn1c(=O)n(C)c2cc(NC(=O)CSc3nnc(-c4ccccc4O)n3-c3ccccc3)ccc21	-2	nt	-8%	?	-11	-69%
COc1ccc(C(=O)/C=C/C(=O)N(CC(=O)NC2CCCCC2)Cc2ccccc2OC)c(O)c1	4	?	-1%	9.3µM*	25	1%
O=C(CCc1ccccc1)NC(=S)Nc1cccc(Br)c1	0	18%	7%	8%	25	23%
CN(CCc1ccccn1)C(=S)Nc1ccc(Cl)c(Cl)c1	10	37%	-1%	6%	6	-11%
COc1cc(Nc2c3c(nc4ccccc24)CCC3)cc(OC)c1OC	-2	5%	2%	12µM*	-8	8%
C/C(CC(=O)Nc1c(C)cc(C)cc1C)=N\NC(=O)OC(C)(C)C	25*	?	9%	-15%	79*	17%
COc1ccc(-n2nc(C(=O)NCC(=O)N3CCOCC3)c3ccccc3c2=O)c(OC)c1	3	-2%	-1%	10%	16	2%
Cc1ccc(C(=O)COC(=O)c2cccs2)cc1	11	102%	-5%	363%	-2	-3%
O=C(OCC(=O)N1CCOCC1)c1cccc(S(=O)(=O)N2CCCc3ccccc32)c1	7	-15%	-1%	-10%	9	-1%
COc1ccc(-c2noc(CN(C)Cc3ccc(C)o3)n2)cc1	11*	3%	?	17%	35*	0%
Cc1cc(C(=O)N2CCN(S(C)(=O)=O)CC2)cs1	-4	nt	8%	6%	29	10%
SMILES	Cycloheximide cs	Pf growth 96h	SARS PLpro yeast	Pf growth 48h	Shiga toxin inh	NS1 function inh
Cc1ccc(OCCCN2CCOCC2)c([N+](=O)[O-])c1	36*	-1%	-15%	127%	74*	7%
CN(CC1CCOCC1)C(=O)CC1C(=O)NCCN1Cc1cccc(C(F)(F)F)c1 (centres undefined)	0	-14%	1%	?	3	10%
Cc1cc(C(=O)CN2C(=O)C(=O)N(CC(C)C)C2=O)c(C)n1-c1ccccc1F	17*	31%	2%	-10%	61	4%
c1cncc(-c2nc(NCC3COc4ccccc4O3)c3ccccc3n2)c1 (centres undefined)	-4	8.3µM*	-22%	nt	-8	-35%
Cc1cc(C)nc(SCC(=O)NN=Cc2ccc(C)o2)n1	nt	nt	0%	nt	nt	nt
Cn1nnnc1SCC(=O)Nc1ccccc1-c1ccccc1	13	?	2%	34%	21	4%
Cn1nc(-c2ccccc2)cc1NC(=O)C1CCCCC1	41*	70%	-1%	69%	59	3%
COc1ccc(NC(=O)Nc2ccc(Cc3ccncc3)cc2)cc1OC	16	5.2µM*	2%	?	7	20%
COc1ccc(Br)cc1C(=O)NC(=S)Nc1c(C)n(C)n(-c2ccccc2)c1=O	1	89%	-9%	10%	-1	-33%
COc1ccc(NC(=O)C(=O)NNC(=O)c2cccs2)cc1	15*	3.7µM*	-30%	23%	10	-7%
c1csc(-c2nn3c(C4COc5ccccc5O4)nnc3s2)c1 (centres undefined)	36*	nt	-19%	?	45*	-103%
O=C(CCCOc1ccc(Cl)cc1)N1CCCCCC1	39*	66%	-23%	45%	77*	-21%
CN1CCN(c2ccc(S(=O)(=O)N3CCCCC3)cc2NC(=O)CCc2ccccc2)CC1	nt	?	3%	9.3µM*	nt	nt
CC1(C)CC(=O)C(N=Nc2ccc(-c3ccccc3)cc2)=C(O)C1	6	-3%	0%	-16%	-7	nt
COc1ccc(NS(=O)(=O)c2cc(NC(=O)[C@@H](NC(N)=O)C(C)C)ccc2C)cc1	1	13%	1%	6%	4	-8%
Cc1ccc(C(=O)NCC(=O)Nc2ccc(Cl)cc2)s1	nt	nt	-2%	nt	nt	nt
O=C(CC1S/C(=N/N=C/c2cccs2)NC1=O)Nc1ccc(Cl)cc1 (centres undefined)	1	1.9µM*	-4%	-5%	-4	15%
Cc1cc(C(=O)OCC(=O)NCc2ccco2)c(C)o1	14	32%	-1%	19%	1	nt
O=C(Nc1ccc2nc(-c3cccs3)[nH]c2c1)c1cccs1	2	nt	-7%	53%	-6	-7%
CCC(C)c1ccc(NC(=O)COC(=O)C2=COCCO2)cc1 (centres undefined)	16	14%	-5%	nt	21	-5%
CCOC(=O)c1cc(-c2cccs2)nc2onc(C)c12	-2	?	4%	nt	25	-8%
CCC(=O)c1ccc(OCC(=O)Nc2cccc(S(=O)(=O)N(C)c3ccccc3)c2)cc1	nt	-5%	1%	?	nt	nt
O=C(Nc1cnccn1)Nc1ccc(Cl)cc1Cl	29*	42%	0%	21%	76*	nt

Screening results as filed in PubChem BioAssay.
